# Source: PubChem (National Center for Advancing Translational Sciences (NCATS))
# ELG1 DNA repair = qHTS screen for small molecules that inhibit ELG1-dependent DNA repair in human embryonic kidney (HEK293T) cells expressing luciferase-tagged ELG1; HEK293T ELG1-luciferase reporter, luminescence, 16 h; DNA damage induced by 5-fluorouridine; hit rate 2.3% among 330,000; Potency, µM (series often up to 46.1 µM), for inactives: top-dose activity change, negative = inhibition, hits mostly inhibitors; further: potency means the concentration at half of the fitted maximal effect; nearly all actives have a fitted effect of over 55% in size
#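 Reporter activity after DNA damage by 5-fluorouridine is monitored. Compound-treated cells incubate 16 hr at 37 °C, then ONE-Glo is added for 30 min before luminescence reading.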
# HT1080-NT tox = qHTS for induction of synthetic lethality in tumor cells producing 2HG: qHTS for the HT-1080-NT fibrosarcoma cell line; HT-1080-NT fibrosarcoma viability, CellTiter-Glo ATP luminescence, 48 h; Potency, µM (titrated, usually from 46.1 µM), inactives show top-dose activity, negative = less viability, hits mostly cytotoxic; hit rate 1.6% among 360,000;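 further: NT is the 2HG producing partner of a matched IDH1 knockdown line; potency means the concentration at half of the fitted maximal effect; 0% = DMSO-treated cells and -100% = media-only wells without cells; nearly all actives have a fitted effect of over 55% in size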
#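 Viability of the 2HG-overproducing fibrosarcoma line after 48 hours of compound exposure at 37 degrees C was determined by luminescence with CellTiter-Glo, and concentration-effect curves were then fitted and categorized.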
# HT1080 IDH1KD tx = qHTS for induction of synthetic lethality in tumor cells producing 2HG: qHTS for the HT-1080-IDH1KD cell line | HT-1080 IDH1 knockdown viability, ATP luminescence, 48 h | Potency, µM (doses to about 46.1 µM), inactives show at the highest dose activity, negative = toxicity, most hits filed as cytotoxic | hit rate 2% among 360,000 | AID 686971, 2013;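 further: potency means the concentration at half of the fitted maximal effect; 0% = DMSO wells and -100% = cell-free medium wells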
#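 IDH1KD HT-1080 cells, 750/well, RPMI + 5% FBS; compound pinned after 2 h settling; 48 h, 37 °C; CellTiter-Glo luminescence; % activity normalised to DMSO and no-cell wells; curves fitted, classed by r2 and efficacy.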
# DT40 TDP1 CPT = qHTS for Inhibitors of human tyrosyl-DNA phosphodiesterase 1 (TDP1): qHTS in cells in presence of CPT; chicken DT40 Tdp1-/-;hTDP1 cells + 20 nM CPT, ATP luminescence, 48 h; Potency, µM (doses to about 46.2 µM), without a hit: top-dose activity change, negative = growth inhibition, usual class: inhibitors; hit rate 12% among 420,000; AID 686979, 2013; further: potency means the concentration at half of the fitted maximal effect; nearly all actives have a fitted effect of over 55% in size
#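 Chicken DT40 Tdp1-/- cells stably complemented with human TDP1 were seeded at 400 cells/well in medium containing 20 nM camptothecin, exposed to pin-transferred compounds, and grown at 37 °C for at least 48 hr. Viability was read as ATP luminescence.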
# IL-1B inflam inh = qHTS for Inhibitors of Inflammasome Signaling: IL-1-beta AlphaLISA Primary Screen; THP-1 LPS/ATP IL-1B secretion, AlphaLISA, 16 h; hits give low values; activity change, % at 57.5 µM; hit rate 4.7% among 360,000; AID 743279, 2014; in the data active means activity change below about -50%; inconclusive means mostly about -30% to -49%
#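 THP-1 cells pretreated 1 hr with compounds (up to 57.5 uM final), then stimulated with LPS (250 ng/mL final) plus ATP (1.25 mM final); secreted IL-1B measured by AlphaLISA after 16 hr, decreased signal indicating inhibition.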
# TDP1 cell noCPT = qHTS for Inhibitors of human tyrosyl-DNA phosphodiesterase 1 (TDP1): qHTS in cells in absence of CPT; DT40 Tdp1-/- hTDP1 cells, no CPT, ATP luminescence, 48 h; Potency, µM (top dose mostly 46.2 µM), without a hit: at the highest dose activity change, negative = growth inhibition, actives largely listed as inhibitors; hit rate 15% among 420,000; AID 686978, 2013; further: potency means the concentration at half of the fitted maximal effect; nearly all actives have a fitted effect of over 55% in size
#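 Cells were dispensed at 400 per well, compounds added by pin tool, plates incubated ≥48 hr at 37 °C, then CellTiter-Glo added for 30 min at room temperature before luminescence reading. Line: DT40 Tdp1-/- complemented with hTDP1; camptothecin omitted.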
# Starred values were filed as active, the others as inactive; u = inconclusive; x = not tested or not shown; [ ] = another dose, or the depositor's remark. Sampled rows, rich in hits. Any-hit rate of the full collection: about 19%. Unless noted, the call rests on the fitted dose curve; in most records, active means well fitted curve in the direction sought with a large enough effect; inconclusive means small, poorly fitted or top-dose-only effect, or another doubt; inactive means no such curve, though single readings can be large; an effect the other way counts as inactive or inconclusive. Unless noted, on the % scale 0 is the no-effect control and ±100 the full control effect.
SMILES,ELG1 DNA repair,HT1080-NT tox,HT1080 IDH1KD tx,DT40 TDP1 CPT,IL-1B inflam inh,TDP1 cell noCPT
CC(C)Oc1ccc(OCCSc2nc3ccccc3n2CC(=O)O)cc1,-14%,-3%,0%,-5%,2,-13%
O=C(Nc1cccc(-c2nc3ccccc3o2)c1)c1cccnc1,u,-11%,-6%,u,11,21µM*
COc1ccccc1N=CC=C1OC(C)(C)C(C)(C)O1,u,-18%,u,0%,-75*,u
Cc1ccc(S(=O)(=O)CCSc2cccc(C(=O)O)c2)cc1,21%,-1%,-2%,15%,-20,12%
COc1ccc(-n2c(=O)c(-c3cccs3)nc3cnc(N(C)C)nc32)cc1,x,x,x,-20%,x,-4%
CCS(=O)(=O)N1CCN(S(=O)(=O)c2ccc3c(c2)OCCO3)CC1,-6%,-2%,-2%,-10%,13,-12%
CC(=O)Nc1ccc(C2=NN(c3ccccc3)C(c3ccccc3)C2)cc1 (stereo unspecified),u,-15%,-24%,u,35,23µM*
O=C(CNC(=O)c1ccccc1Cl)OCc1cc(=O)n2nc(C3CC3)sc2n1,x,x,x,4%,x,-9%
COCCNC(=O)C1(C)CCN(C(=O)c2cccnc2Oc2ccccc2)C1 (stereo unspecified),x,u,27%,5%,32,0%
CSc1ncnc2c1ncn2CCCNC1CCN(Cc2ccccc2)CC1,x,-4%,-27%,u,u,23µM*
O=C(CN1CCN(CC(=O)Nc2ccccc2Cc2ccccc2)CC1)Nc1ccccc1Cl,26µM*,11%,17%,10µM*,16,12µM*
CCOC(=O)c1[nH]c2c(c1Cc1ccccc1)C(=O)CC(c1ccc(Cl)cc1)C2 (stereo unspecified),x,x,x,16µM*,x,23µM*
CCc1ccc2[nH]c3nc(N/N=C/c4ccc(O)cc4O)nnc3c2c1,-26%,u,5.2µM*,u,150,u
CCCCc1nn2c(=O)cc(COC(=O)c3ccco3)nc2s1,x,x,x,-17%,x,-2%
O=C(CC1SC(N2CCOCC2)=NC1=O)Nc1ccccc1Cl (stereo unspecified),0%,0%,7%,-1%,9,15%
CC(=NCCc1c(C)[nH]c2ccc(C)cc12)C1=C(O)CC(c2ccccc2)CC1=O (stereo unspecified),u,-29%,8.2µM*,1.2µM*,-28,1.6µM*
COc1ccc(Cc2nnc(Nc3ccc(C)cc3)o2)cc1OC,u,-6%,u,8.2µM*,-24,6.5µM*
COc1ccc(Cc2nnc(NC(=O)C3CCN(C(=O)c4ccco4)CC3)s2)cc1,-13%,-17%,-21%,2%,14,u
Cc1c(NC(=O)c2ccc(Br)o2)cccc1-c1nc2ccccc2o1,x,x,x,26µM*,x,23µM*
Cc1ccc(NC(=O)C(C)c2ccc(-c3ccccc3)c(F)c2)cc1 (stereo unspecified),u,16µM*,13µM*,u,-9,7.3µM*
